In the library only some 6.2% were active in any assay of this set; here they are far more common.
RORg inh: ROR gamma (mouse) transcription inhibition; P51450; Potency, µM (series often up to 53.6 µM), hits mostly inhibitors; Drosophila S2 Gal4-RORgamma UAS-luciferase reporter, 20 h; AID 2551; hit rate 5.4% among 310,000; further: nearly all actives have a fitted effect of over 60% in size
Target sequence (P51450 whole entry, looked up, the tested form may be a part): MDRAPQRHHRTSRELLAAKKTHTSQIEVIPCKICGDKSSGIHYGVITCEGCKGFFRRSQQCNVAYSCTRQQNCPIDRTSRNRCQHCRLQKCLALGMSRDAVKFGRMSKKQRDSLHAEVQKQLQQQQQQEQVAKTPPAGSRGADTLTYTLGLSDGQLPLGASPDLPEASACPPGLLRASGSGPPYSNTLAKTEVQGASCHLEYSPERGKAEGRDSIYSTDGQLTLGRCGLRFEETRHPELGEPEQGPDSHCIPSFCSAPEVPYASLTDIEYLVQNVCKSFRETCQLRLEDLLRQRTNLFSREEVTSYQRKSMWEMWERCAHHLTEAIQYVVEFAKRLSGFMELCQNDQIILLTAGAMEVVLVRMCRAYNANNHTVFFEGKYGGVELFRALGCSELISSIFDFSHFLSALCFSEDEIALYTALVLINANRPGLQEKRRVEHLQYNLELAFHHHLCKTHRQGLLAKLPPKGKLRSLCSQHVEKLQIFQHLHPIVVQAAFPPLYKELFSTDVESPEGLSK
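Using a luciferase readout, inhibitors were identified by reduced reporter activity in Drosophila cells coexpressing a copper-inducible Gal4–ROR gamma fusion and UAS-driven Photinus luciferase, incubated 20 hr after 700 uM copper sulfate.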
VP16 counter: Gal4-VP16 reporter inhibition counter-screen; AID 2546; Drosophila S2 Gal4-VP16 UAS-luciferase, luminescence, 20 h; hit rate 3.5% among 310,000; Potency, µM (titrated, usually from 53.6 µM), hits mostly inhibitors;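 further: Gal4-VP16 expression switched on by copper sulfate through the metallothionein promoter; nearly all actives have a fitted effect of over 50% in size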
KinaseGlo FLuc: counter-screen: inhibitors of Kinase-Glo firefly luciferase; Q27757; Kinase-Glo luciferase, ATP luminescence, 8 min; Potency, µM (series often up to 38.3 µM), actives largely listed as inhibitors; hit rate 0.28% among 200,000; further: nearly all actives have a fitted effect of over 60% in size
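Compound is pinned into ATP-containing buffer (10 uM ATP, imidazole pH 7.2, 7 mM MgCl2). Kinase-Glo luciferase reagent is then added. Light output is recorded following an 8-min room-temperature incubation.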
Numbers stand for hits; 0 = inactive; ? = inconclusive; - = no result given; [ ] = dose if it differs, or a comment. The call rests on the fitted dose curve; in most records, active means well fitted curve in the direction sought with a large enough effect; inconclusive means small, poorly fitted or top-dose-only effect, or another doubt; inactive means no such curve, though single readings can be large; an effect the other way counts as inactive or inconclusive.

SMILES | RORg inh | VP16 counter | KinaseGlo FLuc
COc1ccc(C2=NC(c3ccc(Cl)cc3)C(c3ccc(Cl)cc3)N2C(=O)N2CCNC(=O)C2)c(OC(C)C)c1 (stereo not drawn) | ? | 0 | -
CS(=O)(=O)c1ccccc1C(=O)Nc1nc2ccccc2[nH]1 | 0 | 0 | -
Cc1cc(C)nc(NC(=S)Nc2ccc(F)cc2F)c1 | 0.71µM | 0 | 0
NS(=O)(=O)c1ccc2nc(-c3ccccc3)c(-c3ccccc3)nc2c1 | 0 | 0 | -
CC(/C=N/n1cnnc1)=C\c1ccccc1 | 0 | 0 | 0
NC(=O)n1c(O)c(C(=O)c2cccs2)c2cc(Cl)ccc21 | 0 | 0 | -
COc1cc(/C=C/C(=O)O)cc(S(=O)(=O)N2CCc3ccccc3C2)c1OC | 0 | 0 | 0
O=C(N/N=C/c1ccc2c(c1)OCO2)c1ccc2c(c1)OCO2 | 0 | 0 | -
COc1ccc(OCC(=O)N(Cc2sccc2C)C2CCS(=O)(=O)C2)cc1 (stereo not drawn) | 0 | 0 | -
C[C@H](O)[C@@H]1C(=O)N2C(C(=O)O)=C(SCCN=CN)C[C@@H]12 | 0[2.98 µM] | 0 | 0
Cc1nonc1C(=O)N/N=C/c1cccc(O)c1 | 0 | ? | 8.9µM
COC(=O)c1cccc(NC(=O)c2ccccc2)c1 | 0 | 0 | -
CC(C)CNC(=S)N1CCC(Cc2ccccc2)CC1 | 10µM | ? | -
COCCn1c(SCC(=O)c2ccc(Cl)cc2)nnc1C(C)C | 0 | 0 | 0
O=S(=O)(Nc1cccc2cccnc12)c1ccc2ccccc2c1 | 5.6µM | 0.63µM | -
O=C(COC(=O)CCC(=O)c1cccs1)NCc1ccccc1 | 0 | 0 | 0
O=C(NC(=S)NCCN1CCOCC1)c1ccc(Cl)cc1Cl | 4µM | ? | 0
COc1ccc(O)c(/C=N/NC(=O)CCC(=O)Nc2ccc(C)cc2)c1 | 6.31µM | 0 | -
CC(C)c1ccc(C(=O)Nc2cccnc2)cc1 | ? | 0 | -
Cc1ccc2nc(Cl)c(/C=N/Nc3ccc(C(=O)O)cc3)cc2c1 | 3.2µM | 7.1µM | -
O=C(Nc1ccc(F)cc1F)c1cc2ncc(CCCl)cn2n1 | 0 | 0 | 0
COC(=O)c1ccc(Oc2cc(C)nc(-n3nc(C)cc3C)n2)cc1 | 0.28µM | 3.2µM | 0
CCCCn1c(N)c(N(CC(C)C)C(=O)C2CCN(S(=O)(=O)c3ccc(F)cc3)CC2)c(=O)[nH]c1=O | 0 | 0 | -
Cc1ccc(-c2cn(-c3ccccc3)c(SCC(=O)NC3CCS(=O)(=O)C3)n2)cc1C (stereo not drawn) | 13µM | ? | 0
C(=C\c1ccc2ccccc2n1)/c1ccccc1 | 0 | 0 | -
SMILES | RORg inh | VP16 counter | KinaseGlo FLuc
Cc1ccc(-n2nc(C)c(/C=N/n3c(C)n[nH]c3=S)c2Cl)cc1 | 3.5µM | 0 | 0
CC(C)=CCN1CCN(Cc2cccn2-c2ncccn2)CC1CCO (stereo not drawn) | 0 | 0 | 0
O=C(O)[C@@H]1C[C@@H](C(=O)O)N1 | 0 | 0 | 0
COc1ccc(-n2ccsc2=S)cc1 | 0 | 0 | 0
O=C(O)c1cc(N/N=C/c2c(O)ccc3ccccc23)ccc1Cl | 0 | 0 | -
CCC(C)c1ccc(O)c(NC(=O)c2cccnc2)c1 (stereo not drawn) | 0 | 0 | 0
COc1cccc2sc(/N=C/N(C)C)nc12 | 0 | 0 | -
COc1ccc(N(C=O)C(=S)SC)cc1 | ? | 0 | -
NCCCC[C@H](NC(=O)[C@H](CS)NC(=O)[C@@H](N)Cc1cnc[nH]1)C(=O)N[C@@H](Cc1ccccc1)C(=O)N[C@@H](Cc1c[nH]c2ccccc12)C(=O)N[C@@H](Cc1c[nH]c2ccccc12)C(=O)O | 0 | 0 | -
CCc1c(C)nc(N)n2c(SCC(=O)N3CCN(c4ccccc4F)CC3)nnc12 | 0 | 0 | 0
O=C(Cc1ccccc1)NS(=O)(=O)c1ccc(N=NN2CCOCC2)cc1 | 0 | 0 | 0
Cc1ccc(N(C(=O)c2csnn2)C(C(=O)NC2CCCCC2)c2ccccn2)cc1C (stereo not drawn) | 0 | 0 | -
Cc1ccc(C2(COC(=O)C(C)C)CO2)c(OC(=O)C(C)C)c1 (stereo not drawn) | 0 | 8.9µM | -
O=C(O)c1ccc(NC2=C/C(=N/S(=O)(=O)c3ccccc3)c3ccccc3C2=O)cc1 | 11.2µM | 7.94µM | 0
O=C(N/N=C/c1c[nH]c2ccccc12)c1cc(-c2cccc3ccccc23)n[nH]1 | 0 | ? | 0
COCCC(=O)N1CCC(Oc2ccc(C(=O)N3CCCCC3COC)cc2)CC1 (stereo not drawn) | 0 | 0 | -
CCNC(=S)Nc1cc(C)ccn1 | 2.5µM | 5.6µM | 0
CSCC[C@H](NC(=O)[C@H](CC(C)C)NC(=O)CNC(=O)[C@H](Cc1ccccc1)NC(=O)[C@H](Cc1ccccc1)NC(=O)[C@H](CCC(N)=O)NC(=O)[C@H](CCC(N)=O)NC(=O)[C@@H]1CCCN1C(=O)[C@H](CCCCN)NC(=O)[C@@H]1CCCN1C(=O)[C@@H](N)CCCN=C(N)N)C(N)=O | 0 | 0 | -
Cc1cc(C(=O)Nc2ccc(N3CCCC3)c(Cl)c2)ccc1[N+](=O)[O-] | ? | 0 | 0
Nc1cc(Cl)nc(N/N=C/c2c(O)ccc3ccccc23)n1 | 0.63µM | 11µM | 0
Cc1ccc(S(=O)(=O)/N=C2/NC(=O)/C(=C\c3cc(Br)cc(Br)c3O)S2)cc1 | 11.2µM | 0 | -
O=C(N/N=C/c1cccc([N+](=O)[O-])c1)c1cccc2cc[nH]c12 | 0 | 0 | 0
Cc1cc(C)n(CCc2nc(-c3ccc(C)o3)cs2)n1 | ? | 11.2µM | 0
c1ccc(-n2nnc3cnccc32)cc1 | 0 | 0 | 0
COc1ccc(/C=C/C(=O)N2CCN(c3ccccn3)CC2)cc1 | 0 | 0 | -
SMILES | RORg inh | VP16 counter | KinaseGlo FLuc
COCC(=O)Nc1ncc(S(=O)(=O)c2ccc([N+](=O)[O-])cc2)s1 | 0 | 0 | 0
COc1ccc(CNC(=O)COC(=O)CCc2c[nH]c3ccccc23)cc1 | 0 | 0 | 0
CCCCCCCCCCCCCCCCn1cc[n+](CC(C)=O)c1 | ? | 0[10 µM] | 0
Cc1ccccc1OCC(=O)Nc1cccc(C(=O)O)c1 | 2.51µM | 6.31µM | 0
Cc1cc2cc(CNC(=S)NC3CCCCC3)ccc2n1C | 14.1µM | ? | 0
COc1ccc(-c2nc(-c3ccccc3)c(Nc3c(C)cccc3C)o2)cc1 | 0 | 0 | 0
O=C(c1cc(C(=O)NCCc2ccccc2)c(=O)n(CCc2ccccc2)c1)c1cc(Cl)ccc1O | ? | 14.1µM | 0
COc1ccc(-n2cc(-c3ccc(Br)cc3)[nH]c2=S)cc1 | 1.78µM | 0 | 0
O=C1[C@H]2[C@H]3[C@H](O)[C@H](O)C/C(=N/OC[C@@H](O)COCc4ccco4)[C@H]3CC[C@@H]2C(=O)N1C1CCCCC1 | 0[10 µM] | 0[10 µM] | -
COCCNC(=O)c1ccc(-n2c(=O)c(=O)[nH]c3ccccc32)cc1 | - | - | 0
CCCCSc1nc(C)cc(NC(=S)Nc2ccc(OC)cc2)n1 | 1.26µM | 3.55µM | 0
Cn1c(CNC(=O)c2ccc(F)cc2)nc2ccccc21 | 0 | 0 | 0
Cc1cc(O)c(C(=O)Cc2csc(C)n2)c(O)c1 | 0 | 0 | 0
Cc1ccc(C(=O)NCCCc2ccccc2)c(C)c1 | ? | ? | 0
Cc1ccc(-c2nn3cnnc3c3ccccc23)cc1 | 0 | 0 | 0
COc1cccc(-c2nc(-c3ccccn3)no2)c1 | ? | 4.5µM | 7.9µM
O=C(c1cnc(N2CCN(c3ccccn3)CC2)c2ccccc12)N1CCN(c2cccc(Cl)c2)CC1 | ? | 1.6µM | 0
O=C(CSc1nnc(-c2ccccc2)o1)Nc1ccccc1F | 0 | 0 | 0
CC(=O)N1N=C(c2ccccc2)OC1c1ccc([N+](=O)[O-])s1 (stereo not drawn) | 12.6µM | ? | 0
C=CC[N+]1(CC(=O)NCc2ccc(NC(C)=O)cc2)CCOCC1 | 0 | 0 | -
COc1ccccc1NS(=O)(=O)c1ccc(NC(=O)c2nc3nc(C)cc(C(F)F)n3n2)cc1 | 0 | 0 | 0
COC(=O)C1=NN(C(=O)c2ccccc2)C(O)(c2ccc([N+](=O)[O-])cc2)C1 (stereo not drawn) | 5µM | 7.1µM | -
CC(C)C1=CC2=CCC3[C@@](C)(CCC[C@@]3(C)C(=O)O)C2CC1 (stereo partly drawn) | ? | 0 | 0
Cc1cccc(NC(=O)COc2ccc(Br)cc2/C=N/O)c1 | 5.62µM | 5.01µM | 0
Cn1c(=O)c(CCc2ccccc2)nc2cncnc21 | 0 | 0 | 0

Screening results as filed in PubChem BioAssay.
